The source of these data is PubChem BioAssay (NCATS).

SMILES strings stand for the structures. Records with an inconclusive call do not appear. Active and inactive are the calls of the source. Unless noted, calls follow the shape of the dose curve; as a rule, active = well fitted curve in the direction sought with a large enough effect; inconclusive = small, poorly fitted or top-dose-only effect, or another doubt; inactive = no such curve, though single readings can be large; an effect the other way counts as inactive or inconclusive.

Test [1] can be described thus: qHTS Assay for Lipid Storage Modulators (AID 1519; calls by dose curve; as to activity change, negative = inhibition: % is scaled to controls: 0 for no effect and ±100 for the full control effect). Particulars: Drosophila S3 cells, BODIPY lipid droplet/cell ratio, laser cytometry, cells loaded with oleic acid. In a few lines: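 Cells seeded at 5,000 per well were treated with compounds over a concentration series and loaded with oleic acid (400 uM, as added). Lipid droplet fluorescence (488 nm excitation, 500-530 nm channel) was read by laser-scanning cytometry and normalized to 20 uM Triacsin C.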

Test [2] in a line: Validation of Assay for Modulators of Lamin A Splicing (AID 1459; active = well fitted curve in the direction sought with a large enough effect in the signal ratio; the % refers to the signal ratio;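 also: cells exposed to compound for two days before reading; 0% is about no effect; ratio rise marks activators and ratio drop marks inhibitors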). The conditions noted are these: Lamin A splicing dual RFP/GFP fluorescence reporter; series mostly up to 9.22 µM. In a few lines:
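HeLa S3 lamin A-EGFP/DsRed2 stable clone, 600 cells/well, Opti-MEM 2% FBS; compounds by pin tool; 48 hrs, 37 °C/5% CO2; Acumen 488 nm scan, objects 10-100 um; GFP/RFP intensity ratio.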

Test [3] concerns the target DNA repair nuclease/redox regulator APEX1 (Homo sapiens) (UniProt P27695). Put plainly: qHTS Validation Assay for Inhibitors of the Human Apurinic/apyrimidinic Endonuclease 1 (APE1) (AID 1705;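 also: TAMRA fluorescence gain over two minutes as APE1 cuts a quenched THF abasic duplex; % is scaled to controls: 0 for no effect and ±100 for the full control effect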). The conditions noted are these: purified APE1 endonuclease activity, fluorescence, titration; series mostly up to 57.1 µM. The procedure, abridged: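 qHTS, 1536-well. APE1 + cpd 15 min RT → 50 nM TAMRA/BHQ-2 THF-abasic dsDNA substrate → kinetic fluorescence, 3 reads/60 s; delta(read3−read1) = reaction progress. No-enzyme buffer = negative control.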

Test [4] can be described thus: Counterscreen for APE1 Inhibitors: Fluorescent Dye Displacement Validation Assay (AID 1707).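 Also: plate controls were ThO with dsDNA and no compound for no effect and ThO without dsDNA for full effect.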 Particulars: fluorescent dye displacement from DNA; series mostly up to 57.1 µM. The procedure, abridged: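 Assay buffer: Tris-HCl pH7.5 with 50mM NaCl, 2 mM MgCl2, 0.01% Tween-20. Dye 250 nM, duplex 50 nM final. Readout: decrease in ThO endpoint fluorescence, 480 nm excitation, 540 nm emission.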

The target of test [5] is Endonuclease 4 (Escherichia coli (strain K12)) (UniProt P0A6C1). In words: Counterscreen for APE1 Inhibitors: qHTS Validation Assay for Inhibitors of Endonuclease IV (AID 1708). Also: % is scaled to controls: 0 for no effect and ±100 for the full control effect. The conditions noted are these: E. coli endonuclease IV, DNA cleavage fluorescence; series mostly up to 57.1 µM. In a few lines: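 2 nM enzyme was preincubated with compounds for 15 min at room temperature in 50 mM Tris-HCl pH 7.5, 50 mM NaCl, 2 mM MgCl2, 1 mM DTT, 0.01% Tween-20. 50 nM THF-abasic TAMRA/BHQ-2 duplex substrate started the reaction.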

The nature of test [6]: qHTS for differential inhibitors of proliferation of Plasmodium falciparum line 7G8 (AID 1815).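 Also: parasite growth measured after three days of incubation; plate controls were vehicle wells for no effect and reference inhibitor wells for full effect.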 Particulars: Plasmodium falciparum 7G8 proliferation inhibition; series mostly up to 28.7 µM.
Test [7] in a line: qHTS for differential inhibitors of proliferation of Plasmodium falciparum line GB4 (AID 1816).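 Also: parasite growth measured after 72 h incubation; 0% = vehicle DMSO and -100% = reference inhibitor.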 Particulars: Potency: Plasmodium falciparum GB4 proliferation inhibition; series mostly up to 28.7 µM.
Test [8] in a line: qHTS for differential inhibitors of proliferation of Plasmodium falciparum line 3D7 (AID 1876).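 Also: parasite growth measured after three days of culture; 0% = vehicle wells and -100% = reference inhibitor wells.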 The conditions noted are these: P. falciparum 3D7 proliferation inhibition; series mostly up to 28.7 µM.
Test [9] can be described thus: qHTS for differential inhibitors of proliferation of Plasmodium falciparum line D10 (AID 1877).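 Also: parasites grown with compound for 72 h before DNA staining; plate controls were vehicle wells for no effect and reference inhibitor wells for full effect.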 The conditions noted are these: series mostly up to 28.7 µM.
The mark [10] stands for this setting: measured here: cell count channel max response.
[11] abbreviates: measured here: lipid channel max response.

DNA repair nuclease/redox regulator APEX1 (Homo sapiens), sequence (P27695 whole entry, looked up): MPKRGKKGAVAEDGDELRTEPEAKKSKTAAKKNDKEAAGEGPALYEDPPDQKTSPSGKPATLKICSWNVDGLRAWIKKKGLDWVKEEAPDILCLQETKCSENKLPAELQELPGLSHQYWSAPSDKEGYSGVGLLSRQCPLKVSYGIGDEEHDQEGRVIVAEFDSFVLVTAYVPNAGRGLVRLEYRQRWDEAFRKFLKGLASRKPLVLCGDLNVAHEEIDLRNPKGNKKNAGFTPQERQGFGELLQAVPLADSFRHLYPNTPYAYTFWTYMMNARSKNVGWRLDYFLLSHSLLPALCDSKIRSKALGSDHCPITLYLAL

For the molecule `COC(=O)Nc1nc2ccc(Sc3ccccc3)cc2[nH]1`, in test [1] (at 57.5 µM (top of the series)), the activity change, negative = inhibition was 4.46% (inactive). Further, the max response in test [1] (setting [10]) was -3.56%; in test [1] (setting [11]), 3.98%.

With `CNS(=O)(=O)Cc1ccc2[nH]cc(CCN(C)C)c2c1`, in test [1] (at 57.5 µM (top of the series)), the activity change, negative = inhibition is 8.81% (inactive). The figures for the max response in [1] (setting [10]) and in [1] (setting [11]) were 40% and 52.5%, respectively.

As for `CCN1CCCC1CNC(=O)c1cc(S(N)(=O)=O)ccc1OC` (stereo not drawn), the outcome in [2], in test [3], in [4] and in test [5] was inactive. The activity change, negative = inhibition in test [1] (at 57.5 µM (top of the series)) was 2.89% (inactive). Besides, the values for the max response in test [1] (setting [10]) and in [1] (setting [11]) were 2.98% and 5.52%, respectively. The Potency result in test [6], in test [7], in test [8] and in test [9] was “inactive” in each case.

Turning to `S=P(N1CC1)(N1CC1)N1CC1`, the activity change, negative = inhibition in test [1] (at 57.5 µM (top of the series)) is 7.1% (inactive). In addition, the figures for the max response in [1] (setting [10]) and in test [1] (setting [11]) were 5.1% and 17.7%, respectively.

Regarding `COc1ccc2c(c1)c(CC(=O)OCC(=O)O)c(C)n2C(=O)c1ccc(Cl)cc1`, the activity change, negative = inhibition in test [1] (at 25.7 µM (top of the series)) was 1.43% (inactive). Besides, the max response in test [1] (setting [10]) was 9.96%; in test [1] (setting [11]), 10.1%.

Regarding `CC(=O)CC(c1ccccc1)c1c(O)c2ccccc2oc1=O` (stereo not drawn), the activity change, negative = inhibition in test [1] (at 57.5 µM (top of the series)) is 15.6% (inactive). In addition, the max response in test [1] (setting [10]) amounted to 10.6%; in test [1] (setting [11]) it was 30.9%.

Consider `O=S(=O)(c1cccc2cnccc12)N1CCCNCC1`, for which the activity change, negative = inhibition in [1] (at 57.5 µM (top of the series)) was -2.33% (inactive). In addition, the max response in test [1] (setting [10]) worked out at 9.76%; in [1] (setting [11]), 6.29%.

Regarding `O=C(O)C1CCCN(CCC=C(c2ccccc2)c2ccccc2)C1` (stereo not drawn), the result in test [2], in [3], in test [4] and in test [5] was inactive. Further, the Potency entry in test [6], in [7], in [8] and in test [9] was “inactive” in each case.

In the case of `COC(=O)Nc1nc2ccc(C(=O)c3ccccc3)cc2[nH]1`, the activity change, negative = inhibition in [1] (at 25.7 µM (top of the series)) is -15.3% (inactive). In addition, the max response was -1.6% in [1] (setting [10]) and -17.4% in test [1] (setting [11]).

For the molecule `CCOC(=O)c1ccc(OC(=O)CCCCCN=C(N)N)cc1`, in test [1] (at 25.7 µM (top of the series)), the activity change, negative = inhibition was 1.48% (inactive). Moreover, the max response in test [1] (setting [10]) is -14.4%; in test [1] (setting [11]) it was -13.1%.

Turning to `Clc1ccccc1CN1CCc2sccc2C1`, the activity change, negative = inhibition in [1] (at 25.7 µM (top of the series)) is -0.65% (inactive). The max response in [1] (setting [10]) was -21%; in test [1] (setting [11]), -18.8%.

For `Nc1nc(=S)c2[nH]cnc2[nH]1`, in test [1] (at 57.5 µM (top of the series)), the activity change, negative = inhibition was 8.45% (inactive). For the same molecule, the max response stood at 14.3% in test [1] (setting [10]) and 28.9% in [1] (setting [11]).

Take `CN(C)CCc1c[nH]c2ccc(CS(=O)(=O)N3CCCC3)cc12`: in test [1] (at 57.5 µM (top of the series)), the activity change, negative = inhibition is 5.82% (inactive). The max response was determined as 19.2% in test [1] (setting [10]) and 27.5% in [1] (setting [11]).

As for `Cc1cccc(N(C)C(=S)Oc2ccc3ccccc3c2)c1`, the activity change, negative = inhibition in [1] (at 25.7 µM (top of the series)) is 1.79% (inactive). The max response in [1] (setting [10]) is -7.01%; in [1] (setting [11]) it was -5.23%.

With `CC(C)NCC(O)c1ccc(NS(C)(=O)=O)cc1` (stereo not drawn), the result in test [2], in test [3], in [4] and in [5] was inactive. Further, the Potency entry in test [6], in test [7], in test [8] and in test [9] was “inactive” each time.

With `COC(=O)Nc1nc2ccc(S(=O)c3ccccc3)cc2[nH]1` (stereo not drawn), in [1] (at 57.5 µM (top of the series)), the activity change, negative = inhibition is 10.3% (inactive). In addition, the results for the max response in test [1] (setting [10]) and in [1] (setting [11]) were 14.2% and 29.6%, respectively.

In the case of `CNNCc1ccc(C(=O)NC(C)C)cc1`, in test [1] (at 25.7 µM (top of the series)), the activity change, negative = inhibition was 1.45% (inactive). Besides, the max response in test [1] (setting [10]) was -0.816%; in test [1] (setting [11]), 0.0882%.

Take `Nc1[nH]c(=O)ncc1F`: the activity change, negative = inhibition in test [1] (at 25.7 µM (top of the series)) was 0.855% (inactive). Further, the values for the max response in test [1] (setting [10]) and in test [1] (setting [11]) were 2.68% and 3.39%, respectively.

For `OC(Cn1cncn1)(Cn1cncn1)c1ccc(F)cc1F`, the activity change, negative = inhibition in test [1] (at 57.5 µM (top of the series)) is 11.9% (inactive). Moreover, the max response in test [1] (setting [10]) is 12.6%; in test [1] (setting [11]), 26.4%.

For `CC[C@H](NC(C)C)[C@H](O)c1ccc(O)c2[nH]c(=O)ccc12`, in test [1] (at 57.5 µM (top of the series)), the activity change, negative = inhibition is -1.12% (inactive). The max response in [1] (setting [10]) was -20.9%; in test [1] (setting [11]) it was -21.9%.
